Data on 27 molecules can be found in PubChem BioAssay AID1852 (Sanford-Burnham Center for Chemical Genomics, 2009).

In all, about 2,500 compounds went through this assay and about 1,100 (44%) were called active. The set was probably picked from earlier hits. Some of the results follow. A number with no mark means an inactive call.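 The calls were made as follows: active = inhibition above 50% at 4 µM in the single-point screen; inactive = inhibition of 50% or less.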

This assay in a line: blockers of TNF-a NF-kB luciferase induction – cell-based, HEK293T NF-kB-Luc, luminescence, selectivity assay for NOD1/NOD2 signaling inhibitor project, primary screen (AID 1852). The settings on record: TNF-a induced, 14 h, at 4 µM, hits give high values.
By inhibition is commonly meant the change of the read-out against control, counted positive when it falls. Take `Cc1nc(C2CCC3C4CCC5=CC(=O)CC[C@]5(C)C4CC[C@]23C)cs1` (some centres not stated): the inhibition was 34.9%. As to `Cc1ccc(S(=O)(=O)c2ccc([N+](=O)[O-])cn2)cc1`, the inhibition was 38.5%. Under `CN(c1ccccc1)S(=O)(=O)c1cccc(NC(=O)c2cc(=O)c3ccccc3o2)c1` stands 63.9% (active); under `O=C(N/N=C\c1c(O)ccc2ccccc12)c1cncc(Br)c1`, 54.9% (active); under `O=C(Nc1ccccc1C(=O)O)c1cc(S(=O)(=O)Nc2cccc(F)c2)ccc1Cl`, 58.9% (active).

For the molecule `S=C(NNc1ccnc2cc(Cl)ccc12)Nc1ccc(Cl)cc1Cl`, the inhibition was 43.7%. Under `COc1cc(C(=O)N/N=C(\c2ccccc2)c2ccccn2)cc(OC)c1OC` stands 64% (active). Under `Cc1ccc(NC(=O)c2cc(=O)c3ccccc3o2)cc1S(=O)(=O)N1CCCCC1` stands 23.9%; under `CC(NC(=S)NC1CCCCC1)c1ccc(C(C)(C)C)cc1` (configuration not stated), 9.1%.

As for `Nc1nc(CSc2nc3ccccc3s2)nc(Nc2ccccc2)n1`, the inhibition is -3%. In the case of `CCOc1ccc(NC(=O)Nc2nc(SCC)ns2)cc1` it was 12.2%; in that of `O=c1c2c(nc3c(-c4ccc(Cl)cc4)c[nH]n13)CCCC2`, 75.3% (active); in that of `Cc1c(C(=O)N2CCN(Cc3ccc4c(c3)OCO4)CC2)sc2ncnc(N3CCN(c4ccccc4)CC3)c12`, 98.5% (active).

For the molecule `CCc1nc(SCC(=O)N2CCN(c3ccccc3)CC2)c2oc3ccccc3c2n1`, the inhibition is 0.6%. In the case of `c1csc(Cc2nn3c(-c4ccncc4)nnc3s2)c1` it was 42.2%; in that of `Cc1ccc(C(=O)NC(=C(Cl)Cl)S(=O)(=O)c2ccccc2)cc1`, 97.7% (active). Under `C=CCn1c(O)c(N=NC(=S)Nc2cccc(OC)c2)c2ccccc21` stands 12%; under `O=C(CCC(=O)Nc1ccc(Br)cc1)N/N=C/c1ccccc1O`, 49.3%. Consider `C/C(=N\NC(=O)c1ccc(F)cc1)c1ccccn1`, for which the inhibition is 106% (active). Regarding `CCN(CC)CCNC(=O)c1ccc(NC(=O)C2CCN(c3ncnc4sc(C)c(C)c34)CC2)cc1`, the inhibition is 43.8%.

Consider `CC(=O)c1c(C)[nH]c(C(=O)Nc2nc(-c3ccccc3)c(C)s2)c1C`, for which the inhibition was -37.3%.

As to `O=C(Nc1ccc(Oc2ccccc2)cc1)C1CCN(c2c3c(nc4ncnn24)CCC3)CC1`, the inhibition is 62% (active). On to `C/C=C/Cn1c(SCCCc2ccccc2)nc2c1c(=O)[nH]c(=O)n2C`, for which the inhibition was 5.5%. Under `COc1ccc(Br)cc1/C=C/c1ccc2cccc(O)c2n1` stands 52.6% (active); under `COc1ccc(CNC(=O)c2c(C)oc3c2C(=O)c2ccccc2C3=O)cc1`, 100% (active). Under `Cc1ccc(CC(=O)Nc2ccncc2)cc1` stands 38.6%.

For `COc1ccc(N(CC(=O)Nc2cccc(N(C)S(C)(=O)=O)c2)S(=O)(=O)c2ccc(C)cc2)cc1`, the inhibition is 14.3%.
